Screens as filed in PubChem BioAssay.
rCAG RNA binder: binders of r(CAG) RNA repeats, primary screen, biochemical, fluorescence | hit rate 1.3% among 370,000 | inhibition, % at 3 µM | r(CAG) RNA repeat, TO-PRO-1 dye displacement fluorescence;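 active = inhibition above the plate cutoff, the mean of all test compounds on that plate plus 3 SD, cut at about 35% in these data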;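 also: higher means more dye released from RNA so lower well fluorescence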
PG9 binder: binders of HIV-1 gp120 antibody PG9, primary screen, biochemical, TR-FRET; hit rate 0.43% among 360,000; AID 624416, 2012; HIV-1 gp120 / PG9 antibody interaction; inhibition, % at 6.7 µM; TR-FRET gp120-PG9 antibody binding; in the data active = inhibition above about 8.5%
MsrA inhibitor: bovine MsrA enzyme inhibitors, primary screen, biochemical, absorbance, HTS. AID 651718, 2012. purified bovine MsrA, absorbance read-out. Methionine sulfoxide reductase A (Bos taurus). inhibition, % at 15.5 µM. hit rate 0.75% among 360,000; in the data active = inhibition above about 4.5%
sPLA2-III inh: human group III sPLA2 inhibitors, primary screen, biochemical, QFRET, BODIPY PC-A2 liposome substrate. inhibition, % at 12.2 µM. QFRET BODIPY PC-A2 liposome hydrolysis, fluorescence. hit rate 0.56% among 370,000. Group 3 secretory phospholipase A2 (Homo sapiens), Q9NZ20;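 active = inhibition above mean plus 3 SD of compounds lying within the high and low control bounds, cut at about 19% in these data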
Target sequence (Q9NZ20 whole entry, looked up): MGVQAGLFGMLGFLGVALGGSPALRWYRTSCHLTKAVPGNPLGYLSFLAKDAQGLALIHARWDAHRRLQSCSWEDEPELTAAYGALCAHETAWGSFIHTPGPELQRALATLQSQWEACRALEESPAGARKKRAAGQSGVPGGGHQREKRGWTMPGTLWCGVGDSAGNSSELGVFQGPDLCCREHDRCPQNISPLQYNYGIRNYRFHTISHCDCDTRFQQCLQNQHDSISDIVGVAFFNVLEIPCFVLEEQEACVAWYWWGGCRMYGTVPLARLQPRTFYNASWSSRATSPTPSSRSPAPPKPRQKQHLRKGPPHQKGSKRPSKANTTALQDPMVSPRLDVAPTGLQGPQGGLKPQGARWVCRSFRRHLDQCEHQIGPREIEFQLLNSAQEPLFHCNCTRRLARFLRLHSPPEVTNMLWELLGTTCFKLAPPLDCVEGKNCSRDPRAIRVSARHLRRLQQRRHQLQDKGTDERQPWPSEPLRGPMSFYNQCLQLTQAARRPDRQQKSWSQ
bovine MsrA act: bovine MsrA enzyme activators, primary screen, biochemical, absorbance, HTS; purified bovine MsrA, absorbance read-out; AID 602163, 2012; Methionine sulfoxide reductase A (Bos taurus); activation, % at 10.6 µM; hit rate 0.3% among 360,000; in the data active = activation above about 7.5%
hGIII sPLA2 conf: human group III sPLA2 inhibitors, confirmation, biochemical, QFRET, triplicate. hit rate 34% among 2,000. shares compounds with sPLA2-III inh. AID 743280, 2014. recombinant hGIII-sPLA2, BODIPY PC-A2 QFRET fluorescence. inhibition, % at 12.2 µM;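 active = mean inhibition across triplicates above the hit cutoff set in the earlier primary screen, cut at about 19% in these data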
BODIPY interf: 535nm fluorescence optical interference, confirmation, artefact control for HGIII-sPLA2 inhibitor project, biochemical, QFRET; BODIPY FL product fluorescence interference; hit rate 8.5% among 2,000; inhibition, % at 12.2 µM; shares compounds with sPLA2-III inh;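 active = average inhibition above the solvent-only control mean plus 3 SD, cut at about 6% in these data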
Each line names hits and unclear results; the compound was inactive in the other large screens (follow-up assays come after a bar, where shown). An excerpt weighted towards active compounds, which were near 3.2% of everything screened.

S=C1SC2(CCCCCC2)NC2=C1CCCCC2	sPLA2-III inh 19 | hGIII sPLA2 conf 25 | BODIPY interf inactive
O=[N+]([O-])c1ccc(O)c(C=Nc2cccc3ccccc23)c1	none
O=C(NNC(=O)c1ccccc1[N+](=O)[O-])c1ccc(NC(=O)c2ccccc2)cc1	none
CC(=O)c1c(C)nc2ccc(Br)cc2c1-c1ccccc1	none
c1ccc(-c2ccc(C3=Nn4c(nnc4-c4ccccn4)SC3)cc2)cc1	none (no result: PG9 binder, MsrA inhibitor, bovine MsrA act)
CC1CCCN(S(=O)(=O)c2cccc(C(=O)NCCCN3CCCC3=O)c2)C1 (stereo not given)	sPLA2-III inh 20 | hGIII sPLA2 conf inactive | BODIPY interf inactive
COc1cccc(Cn2ncc3c4sc(S(C)=O)cc4n(C)c3c2=O)c1 (stereo not given)	none (no result: rCAG RNA binder, PG9 binder, MsrA inhibitor, bovine MsrA act)
CCCCCCCCNC(=O)c1cccnc1SCC(=O)Nc1ccc(OC)cc1OC	sPLA2-III inh 21.9 | hGIII sPLA2 conf inactive | BODIPY interf inactive
COC(=O)C(C)(C)ONC(=O)Nc1ccccc1Br	sPLA2-III inh 21.1 | hGIII sPLA2 conf inactive | BODIPY interf inactive
CN1C(=O)C[C@@](C#N)(C(=O)NCC(F)(F)F)[C@H]1c1ccccc1	none (no result: PG9 binder, MsrA inhibitor, bovine MsrA act)
CCCCOc1ccccc1C1NC(=O)NC(C)=C1C(=O)OCCOCC (stereo not given)	none
O=c1ccn([C@@H]2O[C@H](CNCC3=Cc4cc(O)ccc4OC3)[C@@H](O)[C@H]2O)c(=O)[nH]1	sPLA2-III inh 20 | hGIII sPLA2 conf inactive | BODIPY interf inactive
N#Cc1cccc(OC[C@@H](O)CN2CCC(C(O)(c3ccccc3)c3ccccc3)CC2)c1	none (no result: PG9 binder, MsrA inhibitor, bovine MsrA act)
COc1ccc(-c2nc(=S)[nH][nH]2)cc1	none
Nc1ccc(O)c2c(=O)cc(-c3ccccc3Cl)oc12	sPLA2-III inh 27 | hGIII sPLA2 conf 42 | BODIPY interf inactive
CCN(CC)C(=O)c1ccc2nc(-c3ccccc3)c(-c3ccccc3)nc2c1	none
CCOC(=O)C1=C(C)N=c2s/c(=C/c3ccc(OCC(=O)O)cc3)c(=O)n2C1c1ccc(SC)cc1 (stereo not given)	none (no result: rCAG RNA binder, PG9 binder, MsrA inhibitor, sPLA2-III inh)
COc1ccc(C(=O)NNC(=O)c2ccc(C(C)(C)C)cc2)cc1	none
COC(=O)C1CC(=O)c2sccc2C1 (stereo not given)	sPLA2-III inh 20 | hGIII sPLA2 conf inactive | BODIPY interf inactive
CCCCn1c(N)c(N(CCOC)C(=O)C2CCN(S(=O)(=O)c3ccc(C)cc3)CC2)c(=O)[nH]c1=O	sPLA2-III inh 22 | hGIII sPLA2 conf inactive | BODIPY interf inactive
CC(C)Nc1nc(NC(N)=S)nc(NC(C)C)n1	sPLA2-III inh 21.6 | hGIII sPLA2 conf 20.2 | BODIPY interf inactive
Cc1ccc(F)cc1C(=O)N1CCCC(c2nc(-c3cccs3)no2)C1 (stereo not given)	none (no result: PG9 binder, MsrA inhibitor, bovine MsrA act)
CC(C)Oc1ccc(CC2CCC(=O)N(C)C2=O)cc1 (stereo not given)	sPLA2-III inh 21 | hGIII sPLA2 conf inactive | BODIPY interf inactive
COc1cccc(C(=O)Nc2c[nH]c(=O)[nH]c2=O)c1	sPLA2-III inh 21.1 | hGIII sPLA2 conf inactive | BODIPY interf inactive
COc1cccc(N2CC(=O)Nc3c(oc4nc(-c5ccccc5)cc(C)c34)C2=O)c1	sPLA2-III inh 19.7 | hGIII sPLA2 conf inactive | BODIPY interf inactive
O=C(O)CCN1C(=O)/C(=C/c2ccc(F)cc2F)SC1=S	none (no result: rCAG RNA binder, PG9 binder, MsrA inhibitor, bovine MsrA act)
N#Cc1nc(-c2ccccc2F)oc1N1CCCC1	none
CCc1cc2c(nc1CC)CCCN2S(=O)(=O)c1ccccc1	none (no result: bovine MsrA act)
CCCCOC(=O)CCN1C(=O)/C(=C2\SC(=S)N(CCC(=O)OCCCC)C2=O)SC1=S	sPLA2-III inh 21.6 | hGIII sPLA2 conf inactive | BODIPY interf inactive
CCCn1c(=O)c(C(=O)NNC(=O)c2ccccc2Cl)c(O)c2ccccc21	sPLA2-III inh 21.3 | hGIII sPLA2 conf 20.4 | BODIPY interf inactive
COc1ccc(C(=O)Nc2nc3ccc(OC)cc3s2)cc1	none
CCOc1ccc2c(c1)-c1c(ssc1=S)C(C)(C)N2C	sPLA2-III inh 36 | hGIII sPLA2 conf 46 | BODIPY interf 14
COc1cc(Sc2ccc(C)cc2)c(OC)cc1N	sPLA2-III inh 21.7 | hGIII sPLA2 conf 38.5 | BODIPY interf 9.1
Cc1nn(CC(=O)NNC(=S)Nc2ccccc2)c(C)c1[N+](=O)[O-]	sPLA2-III inh 20 | hGIII sPLA2 conf 22 | BODIPY interf inactive
COc1cc(CNC23CC4CC(CC(C4)C2)C3)ccc1OCc1ccccc1	sPLA2-III inh 22 | hGIII sPLA2 conf inactive | BODIPY interf inactive
COc1cc2cc(NC(C)=O)cc(NCc3ccccc3)c2cc1OC	sPLA2-III inh 21 | hGIII sPLA2 conf inactive | BODIPY interf inactive
O=c1oc2cc(O)ccc2s1	sPLA2-III inh 20 | hGIII sPLA2 conf inactive | BODIPY interf inactive
O=C(NC1CCCCN(Cc2cccc(Cl)c2)C1=O)c1ccc(-c2ccccc2)cc1 (stereo not given)	none (no result: PG9 binder, MsrA inhibitor, bovine MsrA act)
CN(C(=O)c1cn(C)c2ccccc12)c1ccc(Oc2cccnc2)cc1	none (no result: bovine MsrA act)
CCOc1ccc(NC(=O)CC2CC(C)(C)OC2=O)cc1 (stereo not given)	none
CC(=O)c1ccc(-n2c(C)c(C(C)=O)c3cc(O)ccc32)cc1	none
CCCNC(=S)N1CCC(NC(=O)c2cccc(C)c2)CC1	sPLA2-III inh 20 | hGIII sPLA2 conf inactive | BODIPY interf inactive
Cc1cc(CN(C)C(=O)CC2C(=O)NCCN2CC(c2ccccc2)c2ccccc2)on1 (stereo not given)	none
COc1ccc(CNS(=O)(=O)c2cc3c(cc2Br)CC(C)N3C(C)=O)cc1 (stereo not given)	none (no result: PG9 binder, MsrA inhibitor, bovine MsrA act)
COc1cc(/C=C/c2ccc3cccc(O)c3n2)ccc1O	none
O=C(CC1Sc2ncnn2C1=O)Nc1ccc(Cl)cc1 (stereo not given)	none (no result: bovine MsrA act)
Cc1ccc(C(=O)Nc2nc(C)c(C(=O)N(C)C)s2)o1	none
NNc1nc(-c2ccccc2)c2cc(Cl)ccc2n1	sPLA2-III inh 19 | hGIII sPLA2 conf 26 | BODIPY interf inactive
